Assay results taken from PubChem BioAssay (NCATS).
Inconclusive results are not listed. Unmarked numbers belong to inactive results. The source made the active and inactive calls. The call rests on the fitted dose curve; in most records, active means well fitted cell-killing curve with a large enough effect; inconclusive means small, poorly fitted or top-dose-only effect; inactive means no such curve, though single readings can be large or run the other way.

Experiment: qHTS of pediatric cancer cell lines to identify multiple opportunities for drug repurposing: Primary screen for SJ-GBM2 cells (AID 1347091)
Conditions: SJ-GBM2 viability, CellTiter-Glo luminescence, 48 h; series mostly up to 46 µM; activity change, negative = cytotoxic: at the top concentration
From the text: Drug repurposing or repositioning has been offered as a strategy for drug development in oncology programs. This approach has special potential for childhood cancers and other rare or orphan diseases, where the expected return on new drug development has been a disincentive to pharmaceuticals.
In this project we exploit the poly-pharmacology of drugs to discover new indications via phenotypic screening of a panel of 19 well-characterized cell lines derived from solid tumors seen in children and adolescents. The goal is to identify approved drugs with previously unrecognized anticancer properties that has the potential to reveal new mechanisms and biological processes involved in carcinogenesis or drug resistance. We employed a titration-based paradigm (quantitative high-throughput screening or qHTS), where all compounds were tested at multiple concentrations for their effect on cell viability. Concentration-response curves (CRCs) were derived directly from the primary screen, and both potency and efficacy values were used to identify compounds with robust bioactivity profiles. We screened the NIH Chemical Genomics Center (NCGC) Pharmaceutical Collection (NPC) and Mechanism Interrogation Plate (MIPE) small molecule collections of approved and investigational compounds against these cell lines; and measured metabolically active cells after 48 hours of compound treatment as a proxy for cell viability.
Assay Submitter: Nathalia J. Martinez, National Center for Advancing Translational Sciences, National Institutes of Health, Rockville, MD, USA; email: natalia.martinez@nih.gov
[1] Shen, M et al. Quantitative high-throughput phenotypic screening of pediatric cancer cell lines identifies multiple opportunities for drug repurposing. Oncotarget 2017 Dec 19;9(4):4758-4772. PMID 29435139.
The cells were obtained from University of North Carolina (UNC), Pediatric Preclinical Testing Program (PPT), and Coriell Institute (CI).
qHTS cell viability assay:
Cells were assayed in growth media at a density of 500-1,000 cells/well. Five microliters of cells were dispensed into 1,536-well, white, solid-bottom, TC-treated plates (Greiner Bio One) using a multidrop dispenser and incubated at 37 degrees C, 5% CO2, under a humidified atmosphere for 5 hours. Twenty-three nanoliters of compounds and controls (neutral control DMSO or positive control bortezomib at final concentration of 2.3 µM) were subsequently transferred by Kalypsys pintool. For primary screens, the MIPE collection was tested at 11-point dilutions (final concentrations range from 0.78 nM to 46 µM) and the NPC collection at 8-point dilutions (final concentrations range from 0.59 nM to 46 µM). Compounds tested in follow-up screens were assayed at 11-point dilutions. Cells were incubated for 48 hours, followed by addition of 3 uL of CellTiter-Glo (Promega). After a 15 min incubation at room temperature, samples were analyzed for luminescence intensity using a ViewLux High-throughput CCD imager equipped with clear filters.
Potency means the concentration at half of the fitted maximal effect.

| SMILES | activity change, negative = cytotoxic | Potency |
| --- | --- | --- |
| Nc1ccc2c(c1)CN1C(=O)c3ccccc3C1=N2 | -24.1% [at 16.1 µM] | – |
| C[C@@]12CCC[C@H]1[C@@H]1CC[C@H]3C[C@@H](O)CC[C@]3(C)[C@H]1CC2 | -5.65% | – |
| C[C@H]1C[C@H]2[C@@H]3CCC4=CC(=O)C=C[C@]4(C)[C@H]3C(=O)C[C@]2(C)[C@@]1(O)C(=O)CO | 20.3% | – |
| O=C(O)[C@@H](O)[C@H](O)[C@H](O)[C@@H](O)C(=O)O | 17.2% | – |
| CC1CCCCN1CCCOC(=O)c1ccc(OC2CCCCC2)cc1 (stereo not given) | -10.8% | – |
| CCS(=O)(=O)c1ccc(OC)c(C(=O)OC)c1 | 26.2% | – |
| COC(=O)c1cc(Cl)ccc1NS(=O)(=O)C(F)(F)F | 19.3% | – |
| CC(COc1ccccc1)NN (stereo not given) | 6.29% | – |
| C/C(=N/NC(=O)c1ccncc1)C(=O)O | 11.9% | – |
| CCC(C(=O)NC(=O)NC(C)=O)c1ccccc1 (stereo not given) | 1.97% | – |
| O=C(Nc1ccc(Cl)cc1)Nc1ccc(Cl)c(Cl)c1 | – | 11.9 µM (active) |
| O=C1NC(c2ccccc2)(c2ccccc2)C(=O)N1COP(=O)(O)O | 22.5% | – |
| COc1cc(C(=O)OC(COCCC(C)C)CN2CCOCC2)cc(OC)c1OC (stereo not given) | 10.8% | – |
| O=C1CC2(CCCC2)CC(=O)N1 | 23.4% | – |
| COC(=O)c1ccc(NC(C)=O)cc1OC | 28.8% | – |
| O=C(O)c1cn(C2CC2)c2cc(Cl)c(F)cc2c1=O | 59.2% | – |
| C/C(=C(/OCCOc1ccc(Cl)cc1)c1ccc(Cl)cc1Cl)n1ccnc1 | 4.46% | – |
| CN(C)CCN1CCN(c2cccc(Cl)c2)C1=O | 4.62% | – |
| COC(=O)c1cc(Cl)ccc1OC | 11.7% | – |
| CCCc1ncc(C(=O)O)s1 | 17.8% | – |

| SMILES | activity change, negative = cytotoxic | Potency |
| --- | --- | --- |
| Nc1cccc2c(N)cccc12 | -8.06% [at 92.7 µM] | – |
| COCCOCC(OC)OC | 7.52% | – |
| COc1ccc(CCC(C)=O)cc1 | 6.45% | – |
| CN(C)C(=O)CNC(=O)Cc1ccccc1 | 1.23% | – |
| Cc1ccc(CCn2c3c(c4cc(Cl)ccc42)CN(C)CC3)cn1 | 1.98% | – |
| Clc1ccc2c(c1)Nc1ccccc1S2 | 15% | – |
| NS(=O)(=O)c1cc(C(=O)NN2C[C@H]3[C@H]4CCC(C4)[C@H]3C2)ccc1Cl | 4.3% | – |
| CCOC(=O)CN1CCCC1=O | 22.3% | – |
| CCC(=O)O[C@H]1[C@H](O[C@@H]2[C@@H](C)[C@H](O[C@H]3C[C@@](C)(OC)[C@@H](O)[C@H](C)O3)[C@@H](C)C(=O)O[C@H](CC)[C@@](C)(O)[C@H](O)[C@@H](C)C(=O)[C@H](C)C[C@@]2(C)O)O[C@H](C)C[C@@H]1N(C)C | 10.2% | – |
| CN1N=C(C(N)=O)CCC1=O | 18.5% | – |
| O=C(c1cc(O)c(O)c(O)c1)c1ccc(O)c(O)c1O | 27% | – |
| CCOC(=O)c1ccc(O)c(O)c1 | 13.3% | – |
| Nc1ncnc2nc[nH]c12 | -24.8% | – |
| COC(=O)c1cc(Cl)c(NC(C)=O)cc1OC | 39.5% | – |
| CC(C)OC(=O)c1cc2c(OCC(O)CNC(C)(C)C)cccc2[nH]1 (stereo not given) | 0.886% | – |
| CCOC(=O)C(O)c1ccccc1 (stereo not given) | 13.5% | – |
| CCOC(=O)NNc1ccc(N(CC)CC(C)O)nn1 (stereo not given) | 6.58% | – |
| O=C(O)CCCC[P+](c1ccccc1)(c1ccccc1)c1ccccc1 | 2.61% | – |
| C[C@H](N)C(=O)N[C@@H](C)C(=O)NC1[C@H]2CN(c3nc4c(cc3F)c(=O)c(C(=O)O)cn4-c3ccc(F)cc3F)C[C@@H]12 (stereo not given in full) | 79.1% | – |
| COC(=O)c1cc(S(N)(=O)=O)ccc1OC | -1.96% | – |
